# Bioassay records deposited in PubChem BioAssay by National Center for Advancing Translational Sciences (NCATS).
# VDR inh – vitamin D3 receptor (human) inhibition; VDR-SRC2-3 peptide fluorescence polarization, 2 h; Potency, µM, without a hit: max response, negative = inhibition, most hits filed as inhibitors; 400,000 tested, 0.93% active; AID 504847; also: % is scaled to controls: 0 for no effect and ±100 for the full control effect
#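 Measured by FP: displacement of SRC2-3 coactivator peptide from VDR by library compounds, following a two-hour ambient incubation.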
# BAZ2B block – BAZ2B (human) inhibition. Q9UIF8. AlphaScreen BAZ2B-H3K14Ac peptide displacement. Potency, µM (series often up to 114 µM), inactives show at the highest dose activity change, negative = inhibition, most hits filed as inhibitors. 360,000 tested, 4.4% active; also: % is scaled to controls: 0 for no effect and ±100 for the full control effect; nearly all actives have a fitted effect of over 60% in size
#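 Protein-peptide AlphaScreen: BAZ2B 50 nM, b-H3K14Ac 50 nM, 1x PBS pH 7.4 + 0.01% Tween-20. Preincubation 30 min RT; cpd 30 min RT (top 110 uM); beads 20 min RT, light-protected.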
# PLK1 PBD inh – blocks phosphopeptide binding to human PLK1 polo-box domain. Plk1 PBD binding of FITC phosphopeptide, fluorescence polarization. Potency, µM, for inactives: max response, negative = inhibition, hits mostly inhibitors. 360,000 tested, 2.8% active. AID 720504; also: series mostly up to about 57 µM; % is scaled to controls: 0 for no effect and ±100 for the full control effect; nearly all actives have a fitted effect of over 65% in size
# Target sequence (P53350 whole entry, looked up, the tested form may be a part): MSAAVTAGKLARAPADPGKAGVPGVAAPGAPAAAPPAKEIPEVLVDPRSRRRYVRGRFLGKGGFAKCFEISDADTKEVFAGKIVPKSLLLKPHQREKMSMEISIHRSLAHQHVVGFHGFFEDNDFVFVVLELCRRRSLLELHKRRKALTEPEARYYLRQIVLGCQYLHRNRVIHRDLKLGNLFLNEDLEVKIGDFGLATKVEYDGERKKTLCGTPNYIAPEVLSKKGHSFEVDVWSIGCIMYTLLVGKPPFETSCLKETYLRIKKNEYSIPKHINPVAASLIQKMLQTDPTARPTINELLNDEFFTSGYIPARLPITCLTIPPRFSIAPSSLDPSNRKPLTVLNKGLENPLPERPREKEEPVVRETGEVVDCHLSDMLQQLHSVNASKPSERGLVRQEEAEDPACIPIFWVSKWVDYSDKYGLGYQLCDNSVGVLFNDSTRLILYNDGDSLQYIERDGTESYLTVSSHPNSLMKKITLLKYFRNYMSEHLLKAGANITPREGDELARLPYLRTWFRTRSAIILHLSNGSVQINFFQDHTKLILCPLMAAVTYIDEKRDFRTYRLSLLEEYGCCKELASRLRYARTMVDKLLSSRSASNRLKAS
# L3MBTL1 block – L3MBTL1 (human) inhibition; AID 485360; Potency, µM (titrated, usually from 57.1 µM), without a hit: top-dose activity, negative = inhibition, most hits filed as inhibitors; AlphaScreen L3MBTL1–H3K9me1 peptide binding; 230,000 tested, 0.66% active; also: % is scaled to controls: 0 for no effect and ±100 for the full control effect; nearly all actives have a fitted effect of over 60% in size
#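 L3MBTL1 50 nM + b-AHA-H3(1-15)K9me1 75 nM, 30 min RT; compound added, 30 min RT; streptavidin donor/Ni-chelate acceptor beads 10 ug/mL each final, 30 min RT dark; AlphaScreen read.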
# JMJD2A Tudor – JMJD2A Tudor domain (human) inhibition. Potency, µM (series often up to 114 µM), inactives show at the top dose activity change, negative = inhibition, hits mostly inhibitors. AID 504339. AlphaScreen JMJD2A-Tudor / H3K4me3 peptide binding. 390,000 tested, 4.4% active. O75164; also: % is scaled to controls: 0 for no effect and ±100 for the full control effect; nearly all actives have a fitted effect of over 50% in size
# HP1b binding inh – inhibitors of HP1-beta chromodomain binding to methylated histone tails; P83916; AlphaScreen HP1-beta / biotin-H3K9me3 peptide binding; Potency, µM (highest dose often 114 µM), without a hit: at the top dose activity change, negative = inhibition, most hits filed as inhibitors; 390,000 tested, 0.56% active; AID 540317; also: nearly all actives have a fitted effect of over 70% in size
#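 Compound inhibition of the preformed complex between 50 nM HP1-beta and 50 nM biotinylated H3K9me3 peptide was read by AlphaScreen. Buffer was PBS pH 7.4 with 0.01% Tween-20. Incubations ran 30 min at room temperature, with 10 ug/mL donor/acceptor beads.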
# An asterisk follows results filed as active; ? = inconclusive; · = no result given; [ ] = remark or other dose. Only some compounds are listed: those with a hit (about 6.9% of all), similar ones and a draw of the others. Calls follow the shape of the dose curve; as a rule, active = well fitted curve in the direction sought with a large enough effect; inconclusive = small, poorly fitted or top-dose-only effect, or another doubt; inactive = no such curve, though single readings can be large; an effect the other way counts as inactive or inconclusive. Potency is read from the fitted curve at half-maximal effect.
SMILES,VDR inh,BAZ2B block,PLK1 PBD inh,L3MBTL1 block,JMJD2A Tudor,HP1b binding inh
CCOC(=O)c1ccc(Nc2nc(C(=O)OCC)nc3ccccc23)cc1,22%,-2%,2%,-9%,-12%,61%
Cc1c(Cc2ccc3c(c2)OCO3)sc(NC(=O)C2CC2)c1C(N)=O,50µM*,-33%,3.8µM*,·,?,-23%
Cc1ccc(C(C)NC(=O)c2cccnc2)cc1 (centres undefined),2%,·,-7%,·,-5%,33%
COc1ccc(-n2c(/C=C/c3cccc4ccccc34)nc3ccccc3c2=O)cc1Cl,10%,-2%,·,·,-6%,40%
COc1ccc(/C=C/c2nnc(NC(=O)CSc3ccc(C)cc3)s2)cc1,-12%,0%,-5%,·,-11%[57.1 µM],30%[57 µM]
CCCC(=O)Nc1nnc2n1CCS2,-3%,-11%,·,·,79µM*,-2%[57 µM]
CC(C)OCCCNC(=O)CN1C(=O)c2cccnc2Sc2ccccc21,11%,-3%,·,·,-2%,22%
O=[N+]([O-])c1ccc(O)c(/C=N/Nc2ncnc3c2cnn3-c2ccccc2)c1,24%,?,-29%,·,79µM*,-10%
CC(=O)Nc1ccc(OCc2cccc(C3Nc4ccccc4C(=O)N3Cc3ccco3)c2)cc1 (centres undefined),·,·,·,·,89µM*,·
Cc1cc(C(=O)COC(=O)c2ccc(Br)o2)c(C)n1Cc1ccco1,·,?,·,-23%,·,·
CN1CC=C2C(C#N)=C(N)C(C#N)(C#N)C(c3ccsc3)C2C1 (centres undefined),-5%,-27%,?,0%,-25%[11.4 µM],43%
O=C1C(Cl)=C(NCCc2ccccc2)C(=O)c2ccccc21,18µM*,·,2.7µM*,·,0.79µM*,?
CCOC(=O)C1CCN(C(=O)Cn2nc(C)n3c(cc4c(OC)cccc43)c2=O)CC1,-6%,-2%,·,·,-7%,18%
S=c1nc(-c2cccc(Cl)c2)[nH][nH]1,-15%,-20%,-26%,·,2.5µM*,12%
O=C(O)c1ccc(Br)cn1,-6%,22µM*,-6%,·,5.6µM*,5%
Cc1ccc(C)c(N2CCN(C3(c4ccccc4)C(=O)c4ccccc4C3=O)CC2)c1,-4%,6.3µM*,·,·,?,-24%
O=C(CCN1C(=O)/C(=C\c2ccc(F)cc2)SC1=S)Nc1ccccc1,11%,9%,-1%,·,-9%,-23%
COC(=O)N1C(=O)[C@](c2ccccc2)(C(C)C)N1C(=O)OC,-10%,4%,?,1%,-4%,42%
O=C(O)c1ccc(-n2cc(-c3cc4ccccc4oc3=O)[nH]c2=S)cc1,-14%,3%,?,·,1.3µM*,-15%
CCOC(=O)NNc1ccc2nonc2c1[N+](=O)[O-],35µM*,40µM*,8.4µM*,32µM*,56µM*,?
Clc1ccccc1CSc1nnc(-c2ccccn2)n1Cc1ccco1,?,56µM*,-14%,-1%,56µM*,0%
COc1cccc(C2=NC(C)(C)NC(c3ccccc3O)C2)c1 (centres undefined),?,-36%,-26%,-9%,-25%,22%
O=C(COc1cccc2ccccc12)N/N=C/c1ccccc1OCc1ccc(C(=O)O)cc1,4%,?,27µM*,·,?,-10%
CCOc1cc(N2CCOCC2)c(OCC)cc1NC(=O)Cc1cccc2ccccc12,5%,22µM*,-12%,·,?,-17%
O=C(O)COc1ccccc1/C=C1\SC(=O)N(Cc2ccc(F)cc2)C1=O,?,-28%,-25%,-4%,-18%,25%
SMILES,VDR inh,BAZ2B block,PLK1 PBD inh,L3MBTL1 block,JMJD2A Tudor,HP1b binding inh
Cc1cc(C)n(-c2nc(N(c3ccccc3)c3ccccc3)nc(-n3nc(C)cc3C)n2)n1,-2%,-10%,-6%,4µM*,?,-4%
COc1ccc(S(=O)(=O)N2CC=C(C(=O)NC3CCCC3)CC2)cc1,-24%,-4%,30µM*,·,?,20%
C=CCc1ccccc1OCCn1ccnc1,7%,50µM*,-3%,0%,-91%[57.1 µM],?
CC1(OC(=O)c2cccs2)C(=O)C=C2C=C3CCCN3C=C2C1=O (centres undefined),?,45µM*,?,·,56µM*,?
CCc1nnc(NS(=O)(=O)c2ccc(NC(=O)c3ccccc3)cc2)s1,-5%,-24%,-10%,·,-5%,22%
CN(C)S(=O)(=O)c1cccc(C(=O)N(Cc2ccc(F)cc2)Cc2ccco2)c1,4%,8%,-10%,-7%,-36%,-4%
CC(C#N)(Cc1ccccc1)Nc1ccccc1 (centres undefined),-13%,·,-7%,·,-16%,31%
Cc1ncc(CO)c(/C=N/NC(=S)Nc2ccc(Cl)c(Cl)c2)c1O,?,22µM*,27µM*,?,?,?
CC1=NN(c2ccc(Cl)c(C(=O)O)c2)C(=O)/C1=C\c1ccc(-c2ccc(C(=O)O)cc2)o1,-30%,50µM*,8.4µM*,·,?,-15%
CCCNC(=S)N1CCN(Cc2ccc3c(c2)OCO3)CC1,18%,?,-7%,8%,28µM*,?
O=C(NCc1ccco1)c1cccc(NC(=O)c2ccccc2)c1,1%,-3%,-11%,-1%[11.4 µM],-14%,5%
CC1=CC(C)(C(Cl)(Cl)Cl)C(C)=CC1=NO (centres undefined),·,·,-19%,·,·,·
COc1ccc(C(=O)NC(=S)N2CCN(c3ccccc3O)CC2)cc1,-28%,·,-19%,-7%,-20%,18%
O=C(OCC#CCSc1nnc(-c2cc3ccccc3cc2O)o1)c1ccc(F)cc1,·,·,·,·,-14%,·
Cc1cc(CC(=O)O)c2oc(-c3ccoc3)cc(=O)c2c1,-4%,·,?,·,89µM*,-20%
COc1cccc(OCC(O)CN2CCC(CN3C(=O)c4cccc5cccc(c45)C3=O)CC2)c1 (centres undefined),12%,?,-16%,·,?,-7%
Cc1ccsc1/C=N/N1CCOCC1,-2%,-18%,1%,-6%,-21%,2%
Cc1cccc(NC(=O)CSCC(=O)Nc2sccc2C#N)c1,5%,2%,-24%,-10%,-17%,22%
Cc1ccc(C)c(OCCC(=O)OCC(=O)Nc2ccc(Cl)cn2)c1,-10%,10%,1%,-4%,-11%,4%
OCc1ccccc1-c1cnc2cccnn12,·,·,4%,·,·,·
O=C(CSC1=NNC(c2ccccn2)S1)Nc1cccc(Cl)c1 (centres undefined),?,7.1µM*,-23%,·,22µM*,14%
CCOc1cc(C2CC(=O)N3CN(C4CCCCC4)CSC3=C2C#N)ccc1O (centres undefined),?,-25%,11µM*,-4%,79µM*,?
CCOc1ccc(/C=C/C(=O)c2ccccc2)cc1OC,79µM*,-6%,-3%,-4%,-1%,53%
